Sampled rows, rich in hits. Any-hit rate of the full collection: about 2.9%.
Hsp70 activator = Hsp70 transcriptional activation, primary screen; HeLa Hsp70 promoter luciferase reporter, luminescence; scaled: vehicle 0, proteasome-inhibitor control 100%; activation, % at 10 µM; 0.04% of 200,000 active; AID 1203;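 active = activation above the mean across all tested compounds plus 3 SD, cutoff set per campaign, cut at about 5.5% in these data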;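 also: 100% = MG132 at 30 µM as the positive control and 0% = DMSO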
S1P3 antagonist = S1P3 (human) receptor antagonism | inhibition, % at 4.98 µM | AID 485 | CHO S1P3 NFAT-BLA reporter, FRET fluorescence, antagonist mode | 0.27% of 170,000 active | Q99500;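 active = inhibition above the plate cutoff, the mean inhibition of test wells on that plate plus 3 SD, cut at about 28% in these data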;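 also: cells challenged with S1P at its EC80 of 0.8 µM; blue over green emission ratio from cleaved BLA substrate after 4 h stimulation; 0% = S1P-stimulated wells and 100% = unstimulated DMSO-only wells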
Target sequence (Q99500 whole entry, looked up): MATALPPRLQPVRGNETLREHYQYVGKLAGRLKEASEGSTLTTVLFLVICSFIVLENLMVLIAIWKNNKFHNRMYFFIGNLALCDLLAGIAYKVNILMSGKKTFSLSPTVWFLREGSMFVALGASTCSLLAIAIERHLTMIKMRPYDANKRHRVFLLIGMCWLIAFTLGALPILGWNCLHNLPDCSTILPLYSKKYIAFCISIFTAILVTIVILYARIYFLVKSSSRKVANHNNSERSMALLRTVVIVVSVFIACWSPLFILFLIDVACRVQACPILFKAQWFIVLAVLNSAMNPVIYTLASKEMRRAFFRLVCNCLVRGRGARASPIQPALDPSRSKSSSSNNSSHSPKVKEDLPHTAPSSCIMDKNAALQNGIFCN
HSF1 activator = increases HSF-1 driven luciferase reporter signal | NIH3T3-HGL HSF-1 luciferase reporter, MG132, 8 h; 100% = twice DMSO control signal | 1.7% of 300,000 active | AID 504408 | activation, % at 9 µM;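 active = mean replicate activation of at least 50% with a set share of replicates each reaching 50%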;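 also: 0% = median of the neutral control wells and 100% = twice that signal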
S1P4 ag = agonists of human S1P4 receptor; O95977; S1P4-expressing cell line, agonist reporter assay; activation, % at 4.98 µM; 0.35% of 220,000 active; AID 1509; in the data active = activation above about 11%;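 also: 0% = DMSO vehicle and 100% = reference agonist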
HSF1 inh = HSF1 inhibition; 0.77% of 300,000 active; activity change, negative = inhibition, % at 7.5 µM (by protocol); NIH3T3-HGL HSE-luciferase, MG132-induced, luminescence 8 h; active compounds read low;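 active = more than half of replicate wells show activity change below -50%, luminescence cut by over half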;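 also: luciferase reports HSF-1 transcriptional activity via heat shock element; 0% = median of DMSO wells and -100% = zero luminescence signal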
S1P4 antagonist = antagonists of human S1P4 receptor. O95977. S1P4-expressing cells, antagonist mode, reporter read-out. inhibition, % at 4.98 µM. 0.26% of 220,000 active; in the data active = inhibition above about 29%;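 also: 0% = wells stimulated with agonist and 100% = vehicle wells without agonist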
S1P4 ag conf = confirmation of human S1P4 receptor agonists; shares compounds with S1P4 ag; activation, % at 4.98 µM; 7% of 740 active; AID 1523; S1P4 agonist cell-based reporter assay; in the data active = activation above about 12%;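 also: 0% = vehicle and 100% = full reference agonist response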
S1P1 agonist = activates human S1P1, counter-screen for S1P4 agonists; shares compounds with S1P4 ag; S1P1 agonist cell-based assay, activation; activation, % at 4.98 µM; 4% of 740 active; AID 1563; in the data active = activation above about 21%;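 also: 0% = vehicle wells and 100% = reference agonist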
The depositor's hits bear a star; ? = inconclusive; . = not tested or not shown.

SMILES	Hsp70 activator	S1P3 antagonist	HSF1 activator	S1P4 ag	HSF1 inh	S1P4 antagonist	S1P4 ag conf	S1P1 agonist
Cc1ccc(N=c2oc3cc(O)ccc3cc2C(N)=O)cc1	0	29	42	35*	9	-55	4	2
C=CCNC(=O)c1ccc(OC)cc1	.	-16	-3	15*	-4	-2	-1	4
CC(C)C[C@H](NC(=O)OC(C)(C)C)C(=O)NCC1CCC(C(=O)N[C@@H](Cc2ccccc2)C(=O)O)CC1 (stereo partly specified)	.	.	-27	.	-6	.	.	.
Cc1ccn2c(C(=O)N/N=C/c3ccc(Cl)cc3)c(C)nc2c1	.	.	15	.	27	.	.	.
CC1CN(CC(O)COC(c2ccccc2)c2ccccc2)CC(C)O1 (stereo unspecified)	0	-15	-1	57*	-7	-9	-1	5
O=C(CSc1ncnc2c1oc1ccccc12)c1cccs1	0	-7	21	-1	21	-2	.	.
COc1ccc(C)cc1NC(=O)c1cnc2n(c1=O)CCS2	0	2	30	17*	17	-18	-2	-1
Cc1cc(N2C(=O)C3CCC(c4ccccc4)CC3C2=O)no1 (stereo unspecified)	0	-12	-9	-1	-1	7	.	.
O=C(NNc1cccc(Cl)n1)C1CC1	0	-12	-12	0	-8	2	.	.
CCCCCCOc1ccc(/C(C)=N/NC2=NCCN2)cc1[N+](=O)[O-]	0	-6	?	-1	17	-4	.	.
COCCNC(=O)C(c1ccc(F)cc1)N(C(=O)CCC(=O)Nc1ccccn1)c1ccc(C)cc1 (stereo unspecified)	.	.	6	.	-2	.	.	.
C/C(Cc1nnn(-c2cc(C)on2)n1)=N\O	.	-5	10	0	1	-6	.	.
N/C(=N\OC(=O)c1ccc(Cl)c(Cl)c1)c1cccnc1	0	.	37	1	20	-21	.	.
CCOc1ccc(S(=O)(=O)n2c(C)nc3ccccc32)cc1	0	-11	.	14*	.	-4	-1	-7
O=C1CCCC/C1=C/Nc1cccc(C(F)(F)F)c1	0	-11	-5	-1	-2	-4	.	.
O=C(CSc1ccc(F)cc1)NCCSc1ccccc1	0	15	13	11*	7	-7	-2	-3
CN1CC(=O)NC1=NC(=O)C12CC3CC(CC(C3)C1)C2	-1	18	1	-1	-5	0	.	.
CCCn1c(SCC(=O)NC2CCCCC2)nnc1-c1ccco1	.	.	-9	.	-4	.	.	.
O=C(CSc1nncc2ccccc12)Nc1ccccc1	.	.	17	.	5	.	.	.
CCN=c1scc(-c2cccs2)n1/N=C/c1cc(OC)ccc1O	0	-23	.	1	.	-7	.	.
O=C(CSc1nnc2c(Cl)cc(C(F)(F)F)cn12)NCc1ccc(F)cc1	0	-3	20	0	-2	-18	.	.
COc1ccc(CCN/C=C2/CC(=O)NC2=O)cc1OC	0	-32	3	17*	-3	5	-1	2
COc1ccc(OC)c(Cc2nnc(CCC(=O)NCc3ccc(C)s3)o2)c1	0	-12	6	0	0	-16	.	.
COCCn1c(=O)sc2ccccc2c1=O	0	-12	-3	27*	1	-18	-1	-2
C=CCNC(=S)N/N=C/c1ccc(C)cc1C	0	12	27	48*	19	8	-3	-3
SMILES	Hsp70 activator	S1P3 antagonist	HSF1 activator	S1P4 ag	HSF1 inh	S1P4 antagonist	S1P4 ag conf	S1P1 agonist
CCOC(=O)c1nc(NCCc2ccccc2)sc1C	0	-3	.	30*	.	-11	-2	-6
CC(C)CC(=O)Nc1ccc(-c2nnn(CC(=O)NCc3ccco3)n2)cc1	0	-10	20	14*	1	-4	-2	-5
CCNC(=S)N(CCc1cccc(C)c1)Cc1cc2cc(OC)c(OC)cc2[nH]c1=O	1	-2	5	51*	4	-2	-1	-4
CC(C)(C)c1ccc(N2C(=O)CSC2c2cccnc2)cc1 (stereo unspecified)	.	-3	6	99*	-2	12	-1	-6
Cc1cc(C)c2cc(C(=O)N3CCc4ccccc4C3)[nH]c2c1	.	12	14	0	-4	-3	.	.
Cc1ccc(NC(=O)C2CCCN2C(=O)Oc2ccccc2)cc1 (stereo unspecified)	-1	-8	-10	14*	-11	-10	-2	-13
